Measured values as given in PubChem BioAssay (NCI).
The panel holds about 79,000 compounds, 15% with a hit somewhere; the sample as a whole holds those more often. Unmarked numbers belong to inactive results. No stated cut-off is given here; in the data, active means growth inhibition above about 70%; inactive means the rest. Where a SMILES comes first, the peptide text is derived from it. The star is where a group is joined. Cbz = O=C(OCc1ccccc1)*

Test: NCI Yeast Anticancer Drug Screen. Data for the rad50 strain (AID 155);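 further: 0% = growth of vehicle-only cultures of the same strain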
Conditions: S. cerevisiae rad50 strain growth inhibition; at 50.0 µM; active compounds read high
Outline: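 Relative growth inhibition (compound vs vehicle) was measured in yeast with a defined repair-gene alteration.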
`CCC(COCC(CC)C(=O)O)C(=O)O` (stereo not given) showed a growth inhibition of 11.3%. In the case of `c1ccc(CCN=C2c3ccccc3-n3cccc32)nc1`, the growth inhibition is reported as 33.5%. With `Cc1ccc(N2C(=O)CSC2=S)cc1C` the growth inhibition was -1.7%. Compound `C=CC(=O)NC(C)C(=O)O` (stereo not given) has a growth inhibition of -4.45%. Compound `COc1ccc(C(=O)/C=C/C(C)=C/C=N/N(C)c2ccccc2)cc1` has a growth inhibition of 14%. With `O=C(O)c1ccc(C2C3C=CC(C3)C2[N+](=O)[O-])cc1` (stereo not given) the growth inhibition was 6.15%. In the case of `c1ccc(CCc2ccnc3ccccc23)cc1`, the growth inhibition is reported as 8.15%. `O=[N+]([O-])c1ccc(Nc2ccccc2)c([N+](=O)[O-])c1` showed a growth inhibition of 2.4%. Compound `O=C1CCC2c3ccccc3C(=O)C2C1` (stereo not given) has a growth inhibition of 6.7%. Work on `O=C(NNC(=O)c1ccc2ccccc2c1)c1cccc(Br)c1` yielded a growth inhibition of -21.1%. `N#C/C(=C1\OC(=O)C(c2ccc(Br)cc2)=C1O)c1ccc(Br)cc1` gave a growth inhibition of 8.15%. Compound `NC(=O)c1csc([C@@H](O)Cc2ccccc2)n1` has a growth inhibition of -2.25%. `CN1c2ccccc2C(=O)NC12CCN(Cc1ccccc1)CC2` showed a growth inhibition of -30.2%. In the case of `CSc1nc2c([nH]1)c(=O)n(C)c(=O)n2C`, the growth inhibition is reported as 8.8%. For `CC(Nc1ncccn1)Nc1ncccn1`, the growth inhibition was -6.4%. Compound `CCc1nc2c([nH]1)c(=O)n(C)c(=O)n2C` has a growth inhibition of 35%. With `O=C(Nc1ccn(C2CCC(CO)O2)c(=O)n1)c1ccccc1` (stereo not given) the growth inhibition was 35.8%. Work on `C(=N\c1nc2ccccc2s1)/c1cccs1` yielded a growth inhibition of -15.7%. Work on `CN(C)Cc1cc(C=O)cc(CN(C)C)c1O` yielded a growth inhibition of 10.3%. `ClC1CC/C=C\CC/C=C/CCC1Cl` (stereo not given) gave a growth inhibition of 55.7%. With `CCOc1ccc2nc(NC(=O)C(=O)C3C(=O)C(CC4C(=O)c5ccccc5C4=O)C(=O)CC3(C)C)sc2c1` (stereo not given) the growth inhibition was 31.4%. `CCOC(=O)c1cccc(OCC)c1` showed a growth inhibition of 6.95%. `CCc1ccccc1NC(=O)NCC(C)C` gave a growth inhibition of -7.65%. For `CCNC(=O)Nc1ccccn1`, the growth inhibition was -8.4%. With `NC(=O)N/N=C/c1cccc2ccccc12` the growth inhibition was 24.2%. Compound `CSc1nc(SC)c2cnn(C3OC(CO)C(O)C3O)c2n1` (stereo not given) has a growth inhibition of 12%. Work on `O=C(NO)C(=O)Nc1ccc(Cl)cc1[N+](=O)[O-]` yielded a growth inhibition of 47%. `O=c1c(-c2ccccc2)c(O)on1/C=C1/C=CC=N1` gave a growth inhibition of -8.6%. `CC(=O)OC12C=CC(=O)N1c1ccccc1C(=O)O2` (stereo not given) showed a growth inhibition of 18.4%. For `O=c1c2ccccc2nc(-c2ccc(Br)cc2)n1NC1OC(CO)C(O)C(O)C1O` (stereo not given), the growth inhibition was 7.05%. `COC(=O)N/N=C(/c1nc2ccc([N+](=O)[O-])cc2[nH]c1=O)C(O)c1ccc(OC)c(OC)c1` (stereo not given) showed a growth inhibition of -3.3%. Work on `C=CC(CO)N(CC)CC` (stereo not given) yielded a growth inhibition of 9.55%. For `CC(C)(C)[Si](C)(C)OCC1OC(n2cc(I)c(=O)[nH]c2=O)C(O[Si](C)(C)C(C)(C)C)C1O[Si](C)(C)C(C)(C)C` (stereo not given), the growth inhibition was -19.2%. For `CC1(C2c3ccccc3CC2OC2CCCCO2)CO1` (stereo not given), the growth inhibition was -8.35%. `O=C(NC(CSC(=O)OCc1ccccc1)C(=O)Oc1ccc([N+](=O)[O-])cc1)OCc1ccccc1` (stereo not given) gave a growth inhibition of 16.3%. In the case of `O=C1/C(=C/C=C/c2ccccc2)CCC1CNc1ccc(Br)cc1` (stereo not given), the growth inhibition is reported as -20.2%. With `COc1ccc2c(c1)C1=C(CC2)C(=O)OC1=O` the growth inhibition was -0.9%. `COC(=O)C(NC(=O)C(C)NC(=O)C1CCCN1C(=O)CNC(=O)C(CO)NC(=O)C(NC(=O)OCc1ccccc1)C(C)O)C(C)O` (stereo not given) (Cbz-TSGPAT-OMe; configuration not given here) showed a growth inhibition of 3.3%. Work on `CC(=O)C(C(C)=O)[N+](=O)[O-].CC(=O)C(C(C)=O)[N+](=O)[O-].[Cu]` yielded a growth inhibition of 17.1%. For `CN(C)CCCNc1ccc2nnn3c4ccc([N+](=O)[O-])cc4c(=O)c1c23`, the growth inhibition was 68.8%.
